Results on 20 compounds are retold here after PubChem BioAssay (Tox21).

Test [1] in a line: qHTS assay to test for compound auto fluorescence at 535 nm (green) in HEK293 cell free culture (AID 720682). In short, it runs like this: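 Fluorescein serves as the green reference fluorophore; each compound's intrinsic emission at 535 nm (excitation 485 nm) is reported as an equivalent amount of that dye, measured in serum-containing DMEM without cells.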
(In general: In qHTS, concentration-response curves come from the screen itself.)

A short description of test [2]: qHTS assay to test for compound auto fluorescence at 590 nm (red) in HEK293 cell free culture (AID 720683). In short, it runs like this:
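Cell-free wells of DMEM with 10% FBS received compound, and intrinsic fluorescence was read at excitation/emission 540/590 nm. Values expressed as equivalence to Rose Bengal sodium.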

Test [3] in a line: qHTS assay to test for compound auto fluorescence at 460 nm (blue) in HepG2 cell free culture (AID 720685). In short, it runs like this:
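Cell-free plates of MEM plus 10% FBS received 23 nL compound or DMSO vehicle; blue-channel (405/460 nm) intensity scored against triamterene as reference fluorophore.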

Test [4] can be described thus: qHTS assay to test for compound auto fluorescence at 535 nm (green) in HepG2 cell free culture (AID 720686).
Test [5] is described as follows: qHTS assay to test for compound auto fluorescence at 590 nm (red) in HepG2 cell free culture (AID 720684). In short, it runs like this:
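Auto fluorescence equivalency versus Rose Bengal sodium, red channel Ex/Em 540/590 nm; compounds in cell-free MEM/10% FBS; DMSO vehicle control.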

The nature of test [6]: qHTS assay to test for compound auto fluorescence at 460 nm (blue) in HepG2 cells (AID 720687). In short, it runs like this: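 HepG2 cells in MEM with 10% FBS, attached overnight at 37 C, were exposed to compound or DMSO for 1 hr at 37 C, 5% CO2. Blue fluorescence was read at 405/460 nm, with triamterene as reference fluorophore.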
Test [7] can be described thus: qHTS assay to test for compound auto fluorescence at 460 nm (blue) in HEK293 cell free culture (AID 720681). In short, it runs like this: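 Compounds were added to cell-free DMEM with 10% FBS and fluorescence read directly. The blue channel used 405 nm excitation and 460 nm emission, with triamterene as the reference fluorophore.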
The target in test [8] is Glucocorticoid receptor (Homo sapiens) (UniProt P04150). The experiment in a line: qHTS assay to identify small molecule agonists of the glucocorticoid receptor (GR) signaling pathway (AID 720691; active = well fitted activation curve with a large enough effect in the signal ratio in the repeat runs, not every such curve was filed as active; the % refers to the signal ratio; also: potency is read from the fitted curve at half-maximal effect). In short, it runs like this:
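A HeLa cervical cancer line expressing GR and a glucocorticoid response element-driven beta-lactamase gene is treated with compounds for 18 h; LiveBLAzer B/G FRET substrate is then applied and fluorescence read.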

The target is the same in test [9]. The test can be described thus: qHTS assay to identify small molecule antagonists of the glucocorticoid receptor (GR) signaling pathway (AID 720692; active = well fitted inhibition curve with a large enough effect in the signal ratio in the repeat runs, not every such curve was filed as active; the % refers to the signal ratio). In short, it runs like this: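 GRE-bla HeLa line, dex-stimulated (5 nM final). Compound exposure 18 h, 37 C. Beta-lactamase FRET read after 2 h RT substrate.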

“And” between values parts separate entries of the source, which are not always exact repeats. Identical values can stand only once. Inconclusive results are not listed. The source holds several records for some structures; these can differ, active in one and inactive in another. The source made the active and inactive calls. Unless noted, calls follow the shape of the dose curve; as a rule, active = well fitted curve in the direction sought with a large enough effect in the repeat runs; inconclusive = weak or mixed curves; inactive = flat fitted curve, though single readings scatter.

Sequence of Glucocorticoid receptor (Homo sapiens) (P04150 whole entry, looked up): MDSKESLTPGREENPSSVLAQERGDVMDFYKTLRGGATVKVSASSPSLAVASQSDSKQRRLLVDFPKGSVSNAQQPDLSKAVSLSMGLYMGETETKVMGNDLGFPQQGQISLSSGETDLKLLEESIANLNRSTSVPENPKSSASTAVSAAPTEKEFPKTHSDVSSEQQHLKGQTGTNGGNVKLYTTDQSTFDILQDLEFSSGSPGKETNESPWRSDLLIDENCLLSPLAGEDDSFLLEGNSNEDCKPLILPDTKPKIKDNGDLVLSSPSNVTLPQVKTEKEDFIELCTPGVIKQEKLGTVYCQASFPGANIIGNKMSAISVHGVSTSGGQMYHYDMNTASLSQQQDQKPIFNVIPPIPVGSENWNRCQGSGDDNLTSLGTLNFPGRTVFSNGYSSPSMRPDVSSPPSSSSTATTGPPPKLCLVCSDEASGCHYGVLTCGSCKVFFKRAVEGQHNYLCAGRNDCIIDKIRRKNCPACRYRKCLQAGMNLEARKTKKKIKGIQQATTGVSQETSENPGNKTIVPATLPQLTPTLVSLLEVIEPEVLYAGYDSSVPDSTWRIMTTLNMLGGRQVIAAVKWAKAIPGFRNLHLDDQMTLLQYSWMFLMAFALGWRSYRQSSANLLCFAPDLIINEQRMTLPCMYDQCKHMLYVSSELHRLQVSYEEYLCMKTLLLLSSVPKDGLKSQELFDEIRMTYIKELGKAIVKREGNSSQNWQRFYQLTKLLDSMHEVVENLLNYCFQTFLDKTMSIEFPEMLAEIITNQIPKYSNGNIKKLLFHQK

In the case of `C/C=C(\C)C#N`, the outcome in test [1], in test [2], in test [3] and in [4] was inactive.

`CC(=O)OC/C=C(\C)CC/C=C(\C)CCC=C(C)C`: the result in test [1], in test [2], in [5], in test [3], in test [4] and in test [6] was inactive.

As to `N=c1nc(N2CCCCC2)cc(N)n1O`, the outcome in test [7], in test [1], in test [2], in test [5], in [3] and in test [4] was inactive. Moreover, the compound was classed as inactive in [6]. Further, the Potency result in [8] and in test [9] was “inactive” each time.

As to `NC(=O)c1ccc([N+](=O)[O-])cc1`, the compound was called inactive in [1], in test [2], in [5], in test [3], in test [4] and in [6]. The Potency entry in [8] and in [9] was “inactive” in each case.

As to `CN1CC(=O)NC1=N`, the call in [7], in [1], in [2], in test [5], in [3] and in [4] was inactive. Further, the Potency entry in [8] and in test [9] was “inactive” in each case.

With `CO[Si](CCCOCC1CO1)(OC)OC` (stereo not given), the result in test [7], in test [1], in test [2], in test [5], in test [3] and in test [4] was inactive. In addition, in test [6], the result was inactive. Besides, the Potency entry in [8] and in [9] was “inactive” throughout.

In the case of `O=c1n(CCO)c(=O)n(CCO)c(=O)n1CCO`, the compound was called inactive in test [7], in test [1], in [2], in [3], in test [4] and in test [6].

Take `Cc1cc(O)cc2c1O[C@](C)(CCC[C@H](C)CCC[C@H](C)CCCC(C)C)CC2`: the outcome in [7], in test [1], in test [2], in [3], in test [4] and in test [6] was inactive. Further, the Potency entry in test [8] is “inactive”.

In the case of `COc1ccc(CCN(C)CCCC(C#N)(c2cc(OC)c(OC)c(OC)c2)C(C)C)cc1OC` (stereo not given), the outcome in test [7], in test [1], in test [2], in [5], in test [3] and in test [4] was inactive. The Potency result in [8] and in test [9] was “inactive” throughout.

Regarding `CCOC(=O)[C@H](CCc1ccccc1)N[C@@H](C)C(=O)N1[C@H](C(=O)O)C[C@@H]2CCC[C@@H]21`, the call in [7], in test [1], in test [2], in [3], in [4] and in [6] was inactive. In test [8], the Potency entry is “inactive”.

Consider `CO/N=C(/C(=O)N[C@@H]1C(=O)N2C(C(=O)OCOC(=O)C(C)(C)C)=C(C)CS[C@H]12)c1csc(N)n1`, for which the result in test [7], in [1], in test [2], in test [5], in test [3] and in [4] was inactive.

In the case of `COCCc1ccc(OCC(O)CNC(C)C)cc1` (stereo not given), the compound was called inactive in test [7], in [1], in test [2], in test [5], in [3] and in [4]. The call in [6] was inactive. In test [8], the Potency result was “inactive and 10.7 µM (active)”. Also, in test [9], the Potency result is “inactive”.

As to `CN1CCC(=C2c3ccccc3CC(=O)c3sccc32)CC1`, the result in [7], in [1], in test [2], in test [5], in test [3] and in test [4] was inactive. For the same compound, in [6], the compound was classed as inactive. Also, the Potency entry in test [8] and in test [9] was “inactive” throughout.

Take `Cn1c(N)c(N=O)c(=O)n(C)c1=O`: the compound was classed as inactive in test [7], in test [1], in test [2], in test [5], in test [3] and in [4]. Further, the compound was called inactive in [6]. The Potency result in test [8] and in test [9] was “inactive” throughout.

With `COC(=O)c1cc(C(=O)OC)cc(S(=O)(=O)O)c1`, the result in test [7], in test [1], in test [2], in test [5], in [3] and in [4] was inactive. For the same compound, in [6], the call was inactive. Also, the Potency result in test [8] was “inactive”.

With `FC(F)OC(Cl)C(F)(F)F` (stereo not given), the compound was called inactive in test [7], in test [1], in [2], in [5], in test [3] and in [4]. Also, the outcome in test [6] was inactive. Moreover, the Potency entry in [8] and in [9] was “inactive” in each case.

Turning to `O=C1CCCN1C1CCCCC1`, the call in test [7], in [1], in test [2], in [3], in test [4] and in test [6] was inactive. In addition, the Potency entry in [8] was “inactive”.

Take `O=C(O)c1ccccc1OP(=O)(O)O`: the call in [7], in [1], in test [2], in [5], in test [3] and in test [4] was inactive. Moreover, the Potency entry in [8] and in [9] was “inactive” in each case.

For `Cc1ccc(=O)n(-c2ccccc2)c1`, the compound was called inactive in test [7], in test [1], in test [2], in [3], in test [4] and in test [6].

On to `O=C(O)CNC(=O)c1ccc([N+](=O)[O-])cc1`, for which the result in test [7], in test [1], in test [2], in test [5], in test [3] and in [4] was inactive. Also, in test [6], the compound was called inactive.
